13 compounds from the supplement of paper PMC10646978 can be followed below.

± gives the standard deviation.

What all share (details): modulator concentration 10 µM
Test [1] deals with RAW-Dual (murine macrophage reporter line). Description: NF-kB reporter (SEAP) activity fold change vs agonist alone; higher = enhanced NF-kB activity. The gist of the method: (§1)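 RAW-Dual murine macrophage reporter cells were seeded at 50 000 per well in 384-well plates and pre-incubated 1 hour at 37 °C with compound pin-transferred to 10 μM final. After 1 hour, a PRR agonist was added and cells incubated overnight. Supernatant NF-κB (SEAP, QUANTI-Blue, 620 nm absorbance) and IRF (Lucia luciferase, QUANTI-Luc, luminescence) signals were divided by the mean agonist-only control on the same plate to give fold change. Two replicate plates were averaged, with errors by propagation.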

Test [2] shares this test system. Description: IRF reporter (Lucia luciferase) activity fold change vs agonist alone; higher = enhanced IRF activity. The gist of the method:
as §1

For test [3] the test system is unchanged. As to the kind of experiment: viability score (confluency relative to resting cells, overnight) (fraction); higher = more viable, active = viable (0.7 or more). The gist of the method:
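A compound met the cutoff when both of two confluency masks exceeded 70% of resting cells. Those masks were made with IncuCyte software from IncuCyte images of RAW-Dual macrophages treated overnight at 10 μM final. This is the basis of the viability score, which is confluency relative to resting cells.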

The mark [4] stands for this setting: agonist: CpG ODN 1826 0.5 ug/mL.

Turning to `CCOC(=O)N1CCC(=C2c3ccc(Cl)cc3CCc3cccnc32)CC1`, the NF-kB reporter in test [1] (setting [4]) came to 1.07 ± 0.24; in test [1] (agonist: LPS 0.1 ug/mL), 1.09 ± 0.21; in test [1] (agonist: MPLA […]), 0.953 ± 0.053. Also, the IRF reporter turned out to be 0.725 ± 0.04 in test [2] (agonist: 3'3'-cGAMP 10 ug/mL), 1.06 ± 0.097 in test [2] (agonist: LPS 0.1 ug/mL) and 1.33 ± 0.29 in test [2] (agonist: MPLA […]). Besides, the viability score in test [3] is 0.989 (active).
With `Fc1ccc(Oc2nc(Nc3cccc(Cl)c3)nc(N3CCOCC3)n2)cc1`, the NF-kB reporter was 0.331 ± 0.028 in test [1] (setting [4]), 1.33 ± 0.089 in test [1] (agonist: LPS 0.1 ug/mL) and 2.57 ± 0.15 in test [1] (agonist: MPLA […]). Besides, the IRF reporter in test [2] (agonist: 3'3'-cGAMP 10 ug/mL) turned out to be 0.757 ± 0.052; in test [2] (agonist: LPS 0.1 ug/mL) it was 2.94 ± 0.22; in test [2] (agonist: MPLA […]), 2.19 ± 0.34. Moreover, the viability score in test [3] is 0.84 (active).
For the compound `CC(C)Oc1cccc(C(=O)NC(=S)N2CCN(c3ccc([N+](=O)[O-])cc3)CC2)c1`, the values for the NF-kB reporter in test [1] (setting [4]), in test [1] (agonist: LPS 0.1 ug/mL) and in test [1] (agonist: MPLA […]) were 0.83 ± 0.064, 0.943 ± 0.053 and 1.09 ± 0.1, respectively. Further, the IRF reporter is 0.829 ± 0.038 in test [2] (agonist: 3'3'-cGAMP 10 ug/mL), 1.19 ± 0.089 in test [2] (agonist: LPS 0.1 ug/mL) and 1.34 ± 0.15 in test [2] (agonist: MPLA […]). Besides, the viability score in test [3] was 1.02 (active).
With `Cc1cccc(C)c1NC(=O)CC(C)c1ccccc1` (stereo unspecified), the NF-kB reporter in test [1] (setting [4]) worked out at 0.982 ± 0.31; in test [1] (agonist: LPS 0.1 ug/mL), 1.12 ± 0.16; in test [1] (agonist: MPLA […]), 1.2 ± 0.14. The IRF reporter stood at 1.03 ± 0.033 in test [2] (agonist: 3'3'-cGAMP 10 ug/mL), 0.937 ± 0.25 in test [2] (agonist: LPS 0.1 ug/mL) and 1.17 ± 0.33 in test [2] (agonist: MPLA […]). In addition, the viability score in test [3] is 0.915 (active).
Turning to `COC(=O)c1ccccc1NC(=O)CCc1ccc(Oc2cc([N+](=O)[O-])cc([N+](=O)[O-])c2)cc1`, the NF-kB reporter in test [1] (setting [4]) came to 1.22 ± 0.11; in test [1] (agonist: LPS 0.1 ug/mL), 1.08 ± 0.079; in test [1] (agonist: MPLA […]) it was 1.13 ± 0.072. Moreover, the IRF reporter in test [2] (agonist: 3'3'-cGAMP 10 ug/mL) amounted to 0.431 ± 0.054; in test [2] (agonist: LPS 0.1 ug/mL), 1.03 ± 0.17; in test [2] (agonist: MPLA […]), 0.766 ± 0.17. Moreover, the viability score in test [3] was 1.01 (active).
Turning to `O=C1C(O)=C(c2ccc([N+](=O)[O-])cc2)C(=O)c2ccccc21`, the values for the NF-kB reporter in test [1] (setting [4]), in test [1] (agonist: LPS 0.1 ug/mL) and in test [1] (agonist: MPLA […]) were 0.967 ± 0.065, 1.02 ± 0.1 and 0.905 ± 0.079, respectively. For the same compound, the values for the IRF reporter in test [2] (agonist: 3'3'-cGAMP 10 ug/mL), in test [2] (agonist: LPS 0.1 ug/mL) and in test [2] (agonist: MPLA […]) were 0.969 ± 0.038, 1.53 ± 0.13 and 1.28 ± 0.23, respectively. The viability score in test [3] is 1 (active).
Regarding `COC(=O)C1=COC(OC2OC(CO)C(O)C(O)C2O)C2C1CC(O)C2C` (stereo unspecified), the NF-kB reporter in test [1] (setting [4]) came to 1.04 ± 0.081; in test [1] (agonist: LPS 0.1 ug/mL), 0.974 ± 0.099; in test [1] (agonist: MPLA […]), 0.994 ± 0.033. Further, the IRF reporter was found to be 0.976 ± 0.063 in test [2] (agonist: 3'3'-cGAMP 10 ug/mL), 0.946 ± 0.13 in test [2] (agonist: LPS 0.1 ug/mL) and 0.951 ± 0.24 in test [2] (agonist: MPLA […]). The viability score in test [3] was 0.998 (active).
As to `CCOC(=O)c1c(C)n(-c2ccccc2)c2ccc(NS(=O)(=O)c3ccccc3)cc12`, the NF-kB reporter in test [1] (setting [4]) is 0.959 ± 0.16; in test [1] (agonist: LPS 0.1 ug/mL) it was 0.95 ± 0.075; in test [1] (agonist: MPLA […]), 1.04 ± 0.087. The values for the IRF reporter in test [2] (agonist: 3'3'-cGAMP 10 ug/mL), in test [2] (agonist: LPS 0.1 ug/mL) and in test [2] (agonist: MPLA […]) were 0.932 ± 0.029, 1.05 ± 0.13 and 1.21 ± 0.17, respectively. In test [3], the viability score was 0.808 (active).
For the compound `O=C(CSc1ccc2nc(-c3ccccc3)cn2n1)Nc1ccc(Br)cc1`, the NF-kB reporter in test [1] (setting [4]) turned out to be 0.931 ± 0.2; in test [1] (agonist: LPS 0.1 ug/mL), 0.957 ± 0.077; in test [1] (agonist: MPLA […]) it was 0.995 ± 0.15. Also, the results for the IRF reporter in test [2] (agonist: 3'3'-cGAMP 10 ug/mL), in test [2] (agonist: LPS 0.1 ug/mL) and in test [2] (agonist: MPLA […]) were 0.624 ± 0.017, 1.21 ± 0.25 and 1.31 ± 0.23, respectively. For the same compound, in test [3], the viability score was 0.988 (active).
On to `O=C1CCC(N2C(=O)c3ccccc3C2=O)C(=O)N1` (stereo unspecified), for which the NF-kB reporter in test [1] (setting [4]) amounted to 1.13 ± 0.088; in test [1] (agonist: LPS 0.1 ug/mL) it was 1.03 ± 0.16; in test [1] (agonist: MPLA […]), 1.04 ± 0.12. Besides, the results for the IRF reporter in test [2] (agonist: 3'3'-cGAMP 10 ug/mL), in test [2] (agonist: LPS 0.1 ug/mL) and in test [2] (agonist: MPLA […]) were 1.11 ± 0.25, 0.897 ± 0.054 and 0.863 ± 0.067, respectively. Besides, the viability score in test [3] is 0.999 (active).
Turning to `Cc1nn2c(=O)c(Cc3ccccc3)c(C)[nH]c2c1-c1ccccc1`, the values for the NF-kB reporter in test [1] (setting [4]), in test [1] (agonist: LPS 0.1 ug/mL) and in test [1] (agonist: MPLA […]) were 0.777 ± 0.068, 0.878 ± 0.082 and 1.06 ± 0.11, respectively. Besides, the IRF reporter in test [2] (agonist: 3'3'-cGAMP 10 ug/mL) is 1.09 ± 0.057; in test [2] (agonist: LPS 0.1 ug/mL) it was 1.26 ± 0.074; in test [2] (agonist: MPLA […]), 1.36 ± 0.11. For the same compound, the viability score in test [3] is 1 (active).
For the compound `Cc1cccc2sc(NNC(=O)c3ccc(S(=O)(=O)N4CCc5ccccc5C4)cc3)nc12`, the NF-kB reporter was 0.923 ± 0.093 in test [1] (setting [4]), 0.973 ± 0.063 in test [1] (agonist: LPS 0.1 ug/mL) and 0.93 ± 0.079 in test [1] (agonist: MPLA […]). For the same compound, the IRF reporter in test [2] (agonist: 3'3'-cGAMP 10 ug/mL) was 0.929 ± 0.067; in test [2] (agonist: LPS 0.1 ug/mL), 1.2 ± 0.2; in test [2] (agonist: MPLA […]), 0.93 ± 0.11. Also, the viability score in test [3] was 0.995 (active).
With `CC(CS)C(=O)N1CCCC1C(=O)O` (stereo unspecified), the NF-kB reporter in test [1] (setting [4]) was 0.96 ± 0.096; in test [1] (agonist: LPS 0.1 ug/mL), 0.932 ± 0.068; in test [1] (agonist: MPLA […]) it was 0.977 ± 0.18. For the same compound, the IRF reporter in test [2] (agonist: 3'3'-cGAMP 10 ug/mL) turned out to be 0.973 ± 0.03; in test [2] (agonist: LPS 0.1 ug/mL) it was 1.22 ± 0.12; in test [2] (agonist: MPLA […]) it was 1.33 ± 0.18. The viability score in test [3] was 1.02 (active).
